# Reference: PubChem BioAssay (NCATS)
# Where “and” joins values, the source holds several entries; their conditions need not be identical. Equal entries are not always repeated. Records with an inconclusive call do not appear. Where a call stands in place of a potency, no number is given. Calls of active or inactive are those of the source. Unless noted, the call rests on the fitted dose curve; in most records, active means well fitted curve in the direction sought with a large enough effect; inconclusive means small, poorly fitted or top-dose-only effect, or another doubt; inactive means no such curve, though single readings can be large; an effect the other way counts as inactive or inconclusive.
# Legend:
# [1] = Primary qHTS for inhibitors of nuclear receptor binding SET domain protein 2 (NSD2) in an RCH-ACV wild type WT cells (2C) (AID 1645877); further: nearly all actives have a fitted effect of over 70% in size; further: potency means the concentration at half of the fitted maximal effect
# [2] = target: Catechol O-methyltransferase (Homo sapiens) (UniProt P21964); experiment: Confirmatory Screen for Target Class Profiling of Small Molecule Inhibitors of Methyltransferases (AID 1745852; calls by dose curve; further: potency means the concentration at half of the fitted maximal effect); conditions: MTase-Glo luminescence, SAH detection, recombinant enzyme; measured here: COMT max response; stronger effect = lower value
# Catechol O-methyltransferase (Homo sapiens), sequence (P21964 whole entry, looked up): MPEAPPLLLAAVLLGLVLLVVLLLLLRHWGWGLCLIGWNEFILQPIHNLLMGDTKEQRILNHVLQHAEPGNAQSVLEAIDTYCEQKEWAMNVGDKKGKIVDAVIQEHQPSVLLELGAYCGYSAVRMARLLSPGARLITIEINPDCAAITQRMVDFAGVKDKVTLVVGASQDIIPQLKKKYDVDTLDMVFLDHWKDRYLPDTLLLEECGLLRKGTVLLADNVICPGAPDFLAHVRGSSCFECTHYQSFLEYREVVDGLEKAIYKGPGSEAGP
# [3] = target: Guanidinoacetate N-methyltransferase (Homo sapiens) (UniProt Q14353); experiment: as above; conditions: activity change, negative = inhibition: at 57.3 µM (top of the series) unless noted
# [4] = target: Nicotinamide N-methyltransferase (Homo sapiens) (UniProt P40261); experiment: as above; conditions: MTase-Glo luminescence, SAH detection, recombinant enzyme; measured here: NNMT max response; stronger effect = lower value
# Nicotinamide N-methyltransferase (Homo sapiens), sequence (P40261 whole entry, looked up): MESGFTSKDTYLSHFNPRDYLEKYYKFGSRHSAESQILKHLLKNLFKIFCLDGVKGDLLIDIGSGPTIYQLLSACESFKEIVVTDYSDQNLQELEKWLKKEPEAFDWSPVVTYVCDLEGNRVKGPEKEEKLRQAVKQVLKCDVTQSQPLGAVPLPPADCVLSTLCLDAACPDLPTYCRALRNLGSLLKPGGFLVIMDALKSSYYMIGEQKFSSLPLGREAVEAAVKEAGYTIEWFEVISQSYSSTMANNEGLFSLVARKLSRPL
# [5] = target: Phenylethanolamine N-methyltransferase (Homo sapiens) (UniProt P11086); experiment: as above; conditions: MTase-Glo luminescence, SAH detection, recombinant enzyme; measured here: PNMT max response; stronger effect = lower value
# Phenylethanolamine N-methyltransferase (Homo sapiens), sequence (P11086 whole entry, looked up): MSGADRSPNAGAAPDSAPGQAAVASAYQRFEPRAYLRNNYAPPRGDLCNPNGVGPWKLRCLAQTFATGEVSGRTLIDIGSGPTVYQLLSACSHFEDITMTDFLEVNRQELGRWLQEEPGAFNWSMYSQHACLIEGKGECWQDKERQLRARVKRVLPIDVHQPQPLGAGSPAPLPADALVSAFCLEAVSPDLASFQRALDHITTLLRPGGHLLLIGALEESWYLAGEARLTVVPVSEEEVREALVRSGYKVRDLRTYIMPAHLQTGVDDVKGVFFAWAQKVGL
# [6] = target: Glutathione peroxidase 1 (Homo sapiens) (UniProt P07203); experiment: Primary qHTS Assay for Inhibitors of Recombinant Selenoprotein Glutathione Peroxidase 1 (GPX1) (AID 1845191); further: nearly all actives have a fitted effect of over 65% in size
# Glutathione peroxidase 1 (Homo sapiens), sequence (P07203 whole entry, looked up): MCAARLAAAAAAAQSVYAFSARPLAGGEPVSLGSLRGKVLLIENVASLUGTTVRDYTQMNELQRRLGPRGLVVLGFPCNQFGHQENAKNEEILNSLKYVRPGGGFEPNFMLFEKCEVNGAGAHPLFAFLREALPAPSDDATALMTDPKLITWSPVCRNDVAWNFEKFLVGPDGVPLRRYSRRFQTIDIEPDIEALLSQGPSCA
# In short: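 10 nM GPX1 + cpd, 30 min RT; start w/ 1 mM GSH, 0.5 mM cumene hydroperoxide, 0.5 mM NADPH, 100 nM GR, 0.01% BSA; buffer 50 mM Tris-HCl pH 7.5, 2 mM EDTA, 150 mM NaCl; Fl 340/450, 0 & 15 min.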
# [7] = target: Phospholipid hydroperoxide glutathione peroxidase GPX4 (Homo sapiens) (UniProt P36969); experiment: Primary qHTS Assay for Inhibitors of Recombinant Selenoprotein Glutathione Peroxidase 4 (GPX4) (AID 1845192); further: nearly all actives have a fitted effect of over 65% in size
# Phospholipid hydroperoxide glutathione peroxidase GPX4 (Homo sapiens), sequence (P36969 whole entry, looked up): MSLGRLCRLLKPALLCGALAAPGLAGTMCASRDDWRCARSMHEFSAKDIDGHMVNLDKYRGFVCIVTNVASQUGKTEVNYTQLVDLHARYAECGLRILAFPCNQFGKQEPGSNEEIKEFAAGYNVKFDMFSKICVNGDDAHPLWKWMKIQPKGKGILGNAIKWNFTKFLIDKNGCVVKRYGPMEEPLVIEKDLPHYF
# In short: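 NADPH consumption, followed by fluorescence at 340/450 nm between 0 and 15 min, reports GPX4 activity via coupled glutathione reductase (100 nM). Enzyme 200 nM was pre-exposed to compound 30 min; 0.5 mM cumene hydroperoxide and 1 mM GSH served as substrates.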
# [8] = target: Luciferin 4-monooxygenase (Photinus pyralis) (UniProt P08659); experiment: Primary firefly luciferase (FLuc) qHTS assay for identification of artifact compounds. (AID 1845220); further: nearly all actives have a fitted effect of over 60% in size
# In short: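 Compounds sat 15 min at room temperature with 10 uM luciferin and 10 uM ATP (pH 7.6 Tris acetate). Firefly luciferase (10 nM final) was then added, and luminescence was read 5 min later. Data normalized to no-enzyme and DMSO controls were Hill-fitted.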
# [9] = Primary fluorescence-based thiol-reactive (MSTI) qHTS assay for identification of artifact compounds. (AID 1845221); further: nearly all actives have a fitted effect of over 65% in size; further: potency means the concentration at half of the fitted maximal effect
# In short: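 One-hour, room-temperature, dark incubation of compound with 4 uM MSTI in PBS (pH 7.4, 2% DMSO) precedes a fluorescence read at 525 nm excitation, 598 nm emission; Hill-equation fitting yields concentration-response values.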
# [10] = test system: Nanoluciferase (engineered Oplophorus gracilirostris luciferase); experiment: Primary Nanoluciferase (NLuc) qHTS assay for identification of artifact compounds. (AID 1845222)
# In short: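 Luminescence from secreted NLuc (filtered, 1:55-diluted S16 cell medium) read 5 min after Nano-Glo substrate; compounds preincubated 15 min, RT. Hill fits of inhibition normalized to DMSO and no-enzyme.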
# [11] = Primary redox qHTS assay for identification of artifact compounds. (AID 1845223)
# In short: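 Amplex Red (25 uM) and HRP (250 mU/mL) in HBSS, with compounds for 15 min, then 250 uM DTT for 30 min, room temperature, dark. Fluorescence 525/598 nm read; normalized to DMSO and 10 uM DA3003; Hill fit.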
# [12] = NCATS anti-infectives library activity on the primary C. elegans qHTS viability assay (AID 1745855; calls by dose curve; further: potency means the concentration at half of the fitted maximal effect)
# In short: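 Viability read-out is GFP fluorescence of PE254-GFP-FLuc C. elegans, measured by laser cytometry (488 nm) at day 0, 3 and 7. Ten L1 worms per well were incubated 7 days at 21 °C with compounds and bacterial capsules in S medium.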
SMILES,Potency [1],activity [2] [%],"activity change, negative = inhibition [3]",activity [4] [%],activity [5] [%],Potency [6],Potency [7],Potency [8],Potency [9],Potency [10],Potency [11],Potency [3],Potency [12]
COC(=O)C1=CO[C@@H](O[C@@H]2O[C@H](CO)[C@@H](O)[C@H](O)[C@H]2O)[C@H]2[C@@H]1CC(OC)O[C@@H]2C (stereo partly specified),inactive,-63.3,-2.71% [at 29.8 µM],-1.72,-2.32,inactive,inactive,inactive,10.3 µM (active),inactive,inactive,,
CCOc1cc2ncc(C#N)c(Nc3ccc(F)c(Cl)c3)c2cc1NC(=O)/C=C/CN(C)C,1.03 µM (active) and 590 nM (active),-96.3,,-82.7,-97.3,inactive,inactive,inactive,inactive,inactive,inactive,4.82 µM (active),14.5 µM (active)
Oc1ccc(CNc2ccccc2F)c2cccnc12,4.09 µM (active),-81.9,2.39%,-0.361,6.4,inactive,inactive,inactive,3.77 µM (active),inactive,,,
CCOC(=O)CCN(C(=O)c1ccc2c(c1)nc(CNc1ccc(C(=N)N)cc1)n2C)c1ccccn1,inactive,-3.92,2.12%,-8.7,0.0478,inactive,inactive,inactive,inactive,inactive,inactive,,
C=C[C@H]1[C@H](O[C@@H]2O[C@H](CO)[C@@H](O)[C@H](O)[C@H]2O)OC=C(C(=O)OC)[C@H]1CCOC(=O)c1cc(O)c(O)c(O)c1,inactive,-67.5,1.49% [at 29.8 µM],0.422,-11.3,inactive,inactive,inactive,0.922 µM (active),inactive,inactive,,
C=C(C)C1Cc2cc(C(=O)OC3OC(CO)C(O)C(O)C3O)ccc2O1 (stereo unspecified),inactive,-58,-3.06%,-2.77,-3.74,inactive,inactive,inactive,9.27 µM (active),inactive,,,
COc1cc2c(cc1O)CC[C@H]1[C@@H]2CC[C@]2(C)[C@H](O)CC[C@@H]12,0.916 µM (active),-76.8,0.377%,-2.72,-7.82,inactive,inactive,inactive,inactive,inactive,inactive,,
CNC(=O)c1ccccc1Nc1nc(Nc2ccc(N3CCNCC3)cc2)ncc1Cl,inactive,-21.5,-14.2%,-58.7,-30.9,inactive,inactive,inactive,3.36 µM (active),inactive,inactive,,
CC1=CC(=O)C2(OC3OC(C)C(O)C(OC(=O)/C=C/c4ccccc4)C3O)C=COC(OC3OC(CO)C(O)C(O)C3O)C12 (stereo unspecified),inactive,-48.2,-2.18% [at 19.1 µM],-1.08,1.5,inactive,inactive,inactive,1.41 µM (active),inactive,inactive,,
C=C(C(=O)O)[C@@H]1CC[C@@]2(C)CC[C@H](O)[C@@]2(C(C)=O)C1,16.3 µM (active),-66.3,-6.04%,-3.52,-3.81,inactive,inactive,inactive,11.9 µM (active),inactive,inactive,,
C[C@@H](Oc1cc(-n2cnc3ccc(OC4CCN(C)CC4)cc32)sc1C(N)=O)c1ccccc1C(F)(F)F,0.0258 µM (active),-76.5,,-64.9,-73.6,inactive,inactive,inactive,inactive,inactive,,24.1 µM (active),
NC(=O)c1cnc(NCCc2ccc(O)c(Cl)c2)nc1NCc1ccccc1,1.15 µM (active),-29,,-78.6,-25.9,inactive,inactive,inactive,inactive,inactive,,27.1 µM (active),
CCN1CCN(Cc2ccc(Nc3ncc(F)c(-c4cc(F)c5nc(C)n(C(C)C)c5c4)n3)nc2)CC1,649 nM (active) and 417 nM (active),-78.7,,-61.4,-75,inactive,inactive,inactive,inactive,inactive,,15.2 µM (active),
CC1=C(CCC(C)O[C@@H]2O[C@H](CO)[C@@H](O)[C@H](O)[C@H]2O)C(C)(C)CCC1=O (stereo partly specified),inactive,-64,-3.78%,-4.03,-0.201,inactive,inactive,inactive,6.56 µM (active),inactive,inactive,,
CN1CCN(C(=O)c2ccc3cc(CCNc4ncnc5ccc(C#N)cc45)ccc3c2)CC1,1.32 µM (active),-7.48,-3.33%,-11.9,-8.1,inactive,inactive,inactive,inactive,inactive,,,
COc1ccc(CCO[C@@H]2O[C@H](CO[C@@H]3OC[C@H](O)[C@H](O)[C@H]3O)[C@@H](O)[C@H](O)[C@H]2O)cc1,inactive,-55.1,2.09% [at 29.8 µM],1.01,1.06,inactive,inactive,inactive,10.3 µM (active),inactive,inactive,,
